According to PubChem BioAssay (EPA / NIEHS):
The source made the active and inactive calls. How the source made its calls: active means hit-call score of the fitted dose curve at least 0.9, where 1 is the maximum; inactive means score below 0.9.

Experiments:
Conditions in all cases: mRNA level, 48 h; actives raise or lower the signal
[1] = read-out: ABC Transporter (ABCC2), ABCC2 (gene 1244); assay: LTEA_HepaRG_ABCC2: Life Technologies and Expression Analysis (LTEA) Assay for ABC Transporter (ABCC2) using HepaRG (AID 2283464)
How it was run: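 qRT-PCR (TaqMan, Fluidigm array) read-out of ABCC2 mRNA, normalized to three housekeeping genes. Differentiated HepaRG cells were treated 48 h in serum-free induction medium with 8-point half-log series from 100 uM in 0.5% DMSO; curves fitted bidirectionally relative to DMSO.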

[2] = read-out: Broad substrate specificity ATP-binding cassette transporter ABCG2 (Homo sapiens) (UniProt Q9UNQ0); assay: LTEA_HepaRG_ABCG2: Life Technologies and Expression Analysis (LTEA) Assay for ABC Transporter (ABCG2) using HepaRG (AID 2283465)
How it was run: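 Differentiated HepaRG cells were exposed for 48 h in serum-free induction medium to 8 half-log concentrations, top 100 uM, in 0.5% DMSO. ABCG2 mRNA was measured by qRT-PCR, normalized to ACTB, GAPDH and POLR2A, with bidirectional fitting versus DMSO.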

[3] = read-out: ATP-citrate lyase (ACLY), ACLY (gene 47); assay: LTEA_HepaRG_ACLY: Life Technologies and Expression Analysis (LTEA) Assay for ATP-citrate lyase (ACLY) using HepaRG (AID 2283466)
How it was run: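 Differentiated HepaRG cells exposed 48 h in serum-free induction medium to eight half-log concentrations up to 100 uM in 0.5% DMSO, duplicates. Transcript measured by Fluidigm TaqMan qRT-PCR, normalized to ACTB, GAPDH, POLR2A; bidirectional fit versus DMSO.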

[4] = read-out: Peroxisomal acyl-coenzyme A oxidase 1 (ACOX1) gene, ACOX1 (gene 51); assay: LTEA_HepaRG_ACOX1: Life Technologies and Expression Analysis (LTEA) Assay for Peroxisomal acyl-coenzyme A oxidase 1 (ACOX1) gene using HepaRG (AID 2283467)
How it was run: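 HepaRG cells, plated 48 h then switched to serum-free induction medium, were exposed in duplicate for 48 h to 8-point half-log concentrations up to 100 uM in 0.5% DMSO. ACOX1 mRNA was measured by qRT-PCR, normalized to ACTB/GAPDH/POLR2A, and fitted bidirectionally versus DMSO.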

[5] = read-out: Alkaline Phosphatase, Placental (ALPP) gene, ALPP (gene 250); assay: LTEA_HepaRG_ALPP: Life Technologies and Expression Analysis (LTEA) Assay for Alkaline Phosphatase, Placental (ALPP) gene using HepaRG (AID 2283468)
How it was run: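 qRT-PCR readout of ALPP mRNA (Fluidigm TaqMan), normalized to ACTB/GAPDH/POLR2A, after 48 h chemical exposure of HepaRG cells; 8-point half-log series, top 100 uM, 0.5% DMSO vehicle. Bidirectional curve fit versus DMSO baseline.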

[6] = read-out: Bcl-2 (BAD) gene, BAD (gene 572); assay: LTEA_HepaRG_BAD: Life Technologies and Expression Analysis (LTEA) Assay for Bcl-2 (BAD) gene using HepaRG (AID 2283469)
How it was run: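 Differentiated HepaRG cells were exposed in duplicate in 0.5% DMSO for 48 h to eight-point half-log concentrations up to 100 uM. BAD mRNA was measured by Fluidigm TaqMan qRT-PCR, normalized to ACTB, GAPDH and POLR2A, and fitted bidirectionally against DMSO.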

[7] = read-out: Bcl-2 (BAX) gene, BAX (gene 581); assay: LTEA_HepaRG_BAX: Life Technologies and Expression Analysis (LTEA) Assay for Bcl-2 (BAX) gene using HepaRG (AID 2283470)
How it was run: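 Differentiated HepaRG cells exposed 48 h in serum-free induction medium, eight half-log concentrations from 100 uM, in duplicate, 0.5% DMSO vehicle. BAX mRNA by TaqMan qRT-PCR, normalised to ACTB, GAPDH and POLR2A.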

[8] = read-out: adenosine kinase (ADK) gene, ADK (gene 132); assay: LTEA_HepaRG_ADK: Life Technologies and Expression Analysis (LTEA) Assay for adenosine kinase (ADK) gene using HepaRG (AID 2283471)
How it was run: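 ADK expression quantified by qRT-PCR, normalised to three housekeeping genes, after 48 h exposure of HepaRG cells to eight concentrations (top 100 uM, half-log steps, duplicate, 0.5% DMSO). Up- or down-regulation fitted relative to vehicle.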

[9] = read-out: Alpha-fetoprotein (AFP) gene, AFP (gene 174); assay: LTEA_HepaRG_AFP: Life Technologies and Expression Analysis (LTEA) Assay for Alpha-fetoprotein (AFP) gene using HepaRG (AID 2283472)
How it was run: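 Differentiated human HepaRG cells exposed 48 h in serum-free induction medium, 8-point half-log series from 100 uM in 0.5% DMSO, duplicate. AFP mRNA by qRT-PCR, normalized to ACTB, GAPDH, POLR2A; bidirectional fit vs DMSO.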

BCL2L11 (gene 10018) = assay: LTEA_HepaRG_BCL2L11: Life Technologies and Expression Analysis (LTEA) Assay for Bcl-2 (BCL2L11) gene using HepaRG (AID 2283473)
How it was run: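 HepaRG, 48 h exposure, 8-pt half-log series from 100 uM in 0.5% DMSO, duplicates; qRT-PCR (Fluidigm TaqMan) for BCL2L11, housekeeping-normalized; bidirectional curve fit relative to DMSO baseline.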

Measured: AC50

Chain of Broad substrate specificity ATP-binding cassette transporter ABCG2 (Homo sapiens) (Q9UNQ0 whole entry, looked up): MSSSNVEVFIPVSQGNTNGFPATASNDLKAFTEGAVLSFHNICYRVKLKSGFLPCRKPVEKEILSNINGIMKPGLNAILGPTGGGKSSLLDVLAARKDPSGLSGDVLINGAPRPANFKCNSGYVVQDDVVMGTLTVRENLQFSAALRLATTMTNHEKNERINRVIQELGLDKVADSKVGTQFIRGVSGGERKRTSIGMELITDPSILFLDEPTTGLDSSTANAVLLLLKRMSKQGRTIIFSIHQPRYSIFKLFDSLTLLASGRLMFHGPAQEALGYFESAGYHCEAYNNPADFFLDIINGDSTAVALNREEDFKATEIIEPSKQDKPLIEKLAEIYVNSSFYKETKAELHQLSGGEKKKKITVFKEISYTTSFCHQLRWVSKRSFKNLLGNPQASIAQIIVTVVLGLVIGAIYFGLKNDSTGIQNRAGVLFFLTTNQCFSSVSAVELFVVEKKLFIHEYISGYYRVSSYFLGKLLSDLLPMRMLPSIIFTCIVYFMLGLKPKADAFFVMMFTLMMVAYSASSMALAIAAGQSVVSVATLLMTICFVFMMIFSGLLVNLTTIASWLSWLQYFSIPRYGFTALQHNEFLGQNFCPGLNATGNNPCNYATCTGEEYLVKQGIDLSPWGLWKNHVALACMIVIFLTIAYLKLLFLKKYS

CC/C(=C\C(=N/O)C(N)=O)C(C)[N+](=O)[O-] (stereo unspecified)
inactive: all assays above

O=P(OC(CCl)CCl)(OC(CCl)CCl)OC(CCl)CCl
inactive: [1] | [4] | [6]
active: [2] 78.5 µM | [3] 75.9 µM | [5] 0.259 µM | [7] 84.5 µM | [8] 0.272 µM | [9] 15.8 µM | BCL2L11 (gene 10018) 83.8 µM

O=C(O)c1cccc(Oc2ccccc2)c1
inactive: all assays above

CN(C)c1ccc(N=NS(=O)(=O)O)cc1
active: [4] 12.9 µM
inactive: all other assays above

Oc1ccc2c(c1)-c1ccccc1C2
not listed: [7]
inactive: all other assays above

Cc1ccc(C)c(O)c1
inactive: all assays above

CCCN(C1CCN(C(=O)C2CCNCC2)CC1)[C@@H]1CCc2ccc(OC)cc2C1
active: [1] 76 µM | [2] 35.5 µM | [4] 33.1 µM | [5] 50 µM | [9] 76.2 µM
inactive: [3] | [6] | [8] | BCL2L11 (gene 10018)

COC(=O)c1c(Cl)c(Cl)c(C(=O)OC)c(Cl)c1Cl
not listed: [7]
inactive: all other assays above

CCCCCCCCCCCCCCCO
not listed: [7]
inactive: all other assays above

Cn1cnc([N+](=O)[O-])c1Sc1ncnc2nc[nH]c12
active: [7] 8.77 µM | [9] 5.38 µM | BCL2L11 (gene 10018) 7.34 µM
inactive: all other assays above

CCOC(=O)c1ccc(C2CCC(NC[C@H](O)COc3ccc(O)c(NS(C)(=O)=O)c3)CC2)cc1 (stereo partly specified)
active: [5] 1.83 µM
not listed: [7]
inactive: all other assays above

CC(=O)OCCC(C)C
inactive: all assays above

CC(C)CCO
not listed: [7]
inactive: all other assays above

CC(C)=CCCC(C)CCO (stereo unspecified)
not listed: [7]
inactive: all other assays above

O=C1CCCCCN1
inactive: all assays above

NC(=O)NO
inactive: all assays above

CCOC(=O)CC(CC(=O)OCC)(OC(C)=O)C(=O)OCC
inactive: all assays above

CCc1cc(SCc2sc(-c3ccc(C(F)(F)F)cc3)nc2CN2CCN(c3ccc(OC)cc3)CC2)ccc1OCC(=O)O
active: [1] 93.3 µM | [2] 7.49 µM | [3] 93.4 µM | [4] 92.7 µM | [5] 6.34 µM | [6] 87 µM | [8] 90.9 µM | [9] 7.69 µM | BCL2L11 (gene 10018) 89.4 µM

CCOCCO
not listed: [7]
inactive: all other assays above

CC[C@H]1OC(=O)[C@H](C)[C@@H](O[C@H]2C[C@@](C)(OC)[C@@H](O)[C@H](C)O2)[C@H](C)[C@@H](O[C@@H]2O[C@H](C)C[C@H](N(C)C)[C@H]2O)[C@](C)(O)C[C@@H](C)C(=O)[C@H](C)[C@@H](O)[C@]1(C)O
not listed: [8]
inactive: all other assays above

CC(C)c1cccc(C(C)C)c1N1C(=O)c2ccc(O)cc2C1=O
active: [1] 29 µM | [2] 50 µM | [3] 74.8 µM | [5] 91.6 µM | [9] 79.9 µM
inactive: [4] | [6] | [8] | BCL2L11 (gene 10018)

C[C@](N)(Cc1ccc(O)c(O)c1)C(=O)O
inactive: all assays above

O=C1CCC(N2C(=O)c3ccccc3C2=O)C(=O)N1 (stereo unspecified)
not listed: [7]
inactive: all other assays above

CCCCCCCCCCCCc1ccccc1
inactive: all assays above

CCOCCOCCOCCO
inactive: all assays above

CC(=O)c1ccc2c(c1)[C@H](NC(=O)c1ccc(F)cc1)[C@@H](O)C(C)(C)O2
active: [1] 9.67 µM
inactive: all other assays above

CCCCCCc1ccc(O)cc1O
not listed: [7]
inactive: all other assays above

CCCCC(CC)COC(=O)CCCCCCCCC(=O)OCC(CC)CCCC (stereo unspecified)
not listed: [7]
inactive: all other assays above

COCCOc1cc2cc(C(=O)NC3CCN(C(C)C)CC3)n(CC(=O)Nc3ccc(Cl)cn3)c2cn1
active: [1] 37.2 µM | [4] 39.4 µM | [9] 65 µM | BCL2L11 (gene 10018) 15.2 µM
inactive: all other assays above
